Eleven molecules from PubChem BioAssay (NCATS) can be followed below.

“And” between values parts separate entries of the source, which are not always exact repeats. Identical values can stand only once. Results filed as inconclusive are left out. The source made the active and inactive calls. Unless noted, calls follow the shape of the dose curve; as a rule, active = well fitted curve in the direction sought with a large enough effect; inconclusive = small, poorly fitted or top-dose-only effect, or another doubt; inactive = no such curve, though single readings can be large; an effect the other way counts as inactive or inconclusive. Where a SMILES comes first, the peptide text is derived from it. The star is where a group is joined. Cbz = O=C(OCc1ccccc1)*; CH2F = FC*

The subject of test [1] is Zika virus NS2B-NS3 protease. The test is described as follows: Primary screen GU AMC qHTS for Zika virus inhibitors (AID 1347154).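 Also: 0% = no-inhibitor control and -100% = no-enzyme control; nearly all actives have a fitted effect of over 70% in size.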 A digest of the protocol:
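Unlinked Zika NS2B hydrophilic domain/NS3 protease domain noncovalent complex (25 nM final) in 10 mM Tris-HCl pH 8.0, 0.01% Tween 20, with AMC peptide substrate. Fluorescence (ex 340, em 450 nm) change over 15 min, room temperature; percent inhibition fitted to 4-parameter Hill equation.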
For orientation: Quantitative high-throughput screening tests each substance at several concentrations.

Test [2] in a line: Primary qHTS for small molecule stabilizers of the endoplasmic reticulum resident proteome: Secreted ER Calcium Modulated Protein (SERCaMP) assay (AID 1508630). Also: % is scaled to controls: 0 for no effect and ±100 for the full control effect. Put shortly:
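The SH-SY5Y reporter protocol was run at 3 concentrations up to 38.3 uM (primary) or 11 concentrations (follow-up): 16 h compound, 100 nM thapsigargin for 4 h, then extracellular luciferase luminescence.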

Test [3] in a line: AP1 Signaling Pathway (AID 357; active = well fitted curve in either direction with a large enough effect, not every such curve was filed as active;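 also: ME-180 reporter cells stimulated with EGF at its EC50 level; % is scaled to controls: 0 for no effect and ±100 for the full control effect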). The note with it: ME-180 AP-1-bla reporter, EGF-induced, beta-lactamase ratio, 5 h. A digest of the protocol:
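Titration-series screen for positive or negative modulators of EC50 EGF-induced signaling in ME-180 cells carrying an AP-1-driven beta-lactamase reporter. After 5 hours at 37 degrees Celsius, CCF4 460nm/530nm emission ratio gave %Activity; AC50 values derived.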

The nature of test [4]: NFAT Signaling Pathway (AID 444; active = well fitted curve in either direction with a large enough effect, not every such curve was filed as active;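 also: carbachol stimulus at about its EC50 of 1 µM final; % is scaled to controls: 0 for no effect and ±100 for the full control effect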). The note with it: Jurkat NFAT-bla M1, carbachol, beta-lactamase ratio, 5 h. A digest of the protocol:
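Jurkat cells carrying an NFAT-driven β-lactamase reporter and co-transfected muscarinic M1 receptor were treated with compound plus carbachol (1 uM final, an EC50 level) for 5 h at 37 °C. CCF4 loading followed for 1 h at RT; 460/530 nm ratio gave %activity.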

A short description of test [5]: Stat Signaling Pathway (AID 446; active = well fitted curve in either direction with a large enough effect, not every such curve was filed as active;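 also: ME-180 cervical cancer cells given 40 pM IL-6 alongside compound; SIE-controlled beta-lactamase reporter measured as 460/530 nm FRET emission ratio; % is scaled to controls: 0 for no effect and ±100 for the full control effect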). The note with it: ME-180 (cervical carcinoma) SIE beta-lactamase reporter, IL-6 stimulated, 5 h. Put shortly: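 Compound effects on IL-6-induced STAT reporter activity were measured in ME-180 cells. After overnight culture, cells were co-treated with 40 pM IL-6 for 5 hrs before beta-lactamase substrate loading at room temperature.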
Test [6] addresses Glucocorticoid receptor (Homo sapiens) (UniProt P04150). The test is described as follows: GR-GFP Redistribution (AID 450;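 active = compounds whose dose series gives a full or clear partial fitted curve of increased nuclear translocation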; also: potency is read from the fitted curve at half-maximal effect). Conditions: U2OS GR-GFP nuclear translocation, laser cytometry, 2 h.
Test [7] has the same target. The test is described as follows: GR-EFC Redistribution (AID 451; calls by dose curve; also: potency is read from the fitted curve at half-maximal effect). Conditions: CHO-K1 GR-EFC translocation, beta-gal luminescence, 2 h. Put shortly: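 CHO-K1 cells stably expressing nuclear-localized β-gal enzyme acceptor and GR fused C-terminally to the enzyme donor fragment; ligand-driven nuclear translocation restores β-gal by complementation. Compounds titrated up to 46 uM final, 2 h at 37 °C; luminescence read.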

For test [8], the target named is Mitogen-activated protein kinase 10 (Mus musculus) (UniProt Q61831). The test is described as follows: JNK3 AlphaScreen Assay (AID 530; active = well fitted curve in either direction with a large enough effect, not every such curve was filed as active). Put shortly: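 Phosphorylation of biotinylated GST-cJun(1-79) at Ser73 is measured by AlphaScreen proximity luminescence. Enzyme is JNK3 in HepG2 lysates activated with interleukin-1beta and tumor necrosis factor alpha; ATP is 10 uM final.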
(Bead proximity is the source of the signal in Alpha formats.)

For test [9], the target named is 3',5'-cyclic-AMP phosphodiesterase 4B (Homo sapiens) (UniProt Q07343). The test is described as follows: qHTS Assay for Inhibitors of PDE-IV (AID 607; active = well fitted activation curve with a large enough effect in the main read-out, with a control signal flat, not every such curve was filed as active; also: % of control where 0% means no effect). A digest of the protocol:
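ACTOne HEK293 cells carry a modified cAMP-gated CNG channel and express endogenous PDE4; plated 1000 cells/well, compounds up to 22.9 uM final. Membrane-potential dye fluorescence (ex 535/em 590) was read; parental cells received 10 uM forskolin + 100 uM RO 20-1724.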

Test [10] concerns the target Guanine nucleotide-binding protein G(i) subunit alpha-1 (Homo sapiens) (UniProt P63096). The test is described as follows: qHTS Assay for Inhibitors of RGS12 GoLoco Motif Activity (Green Fluorophore) (AID 879).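 Also: 0% = labeled peptide with Gαi1 and full inhibition = labeled peptide alone without protein; negative values mean loss of peptide binding seen as reduced polarization.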 A digest of the protocol: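 A drop in FITC polarization marked displacement of the FITC-tagged RGS12 GoLoco peptide (10 nM) from Gαi1 (50 nM). Compounds were incubated 10 min at room temperature in Tris pH 7.5 buffer containing 150 mM NaCl, 0.1 mM GDP and 0.05% NP40; unlabeled peptide titration served as control.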

Test [11] deals with Cytochrome P450 2C9 (Homo sapiens) (UniProt P11712). The test is described as follows: qHTS Assay for Inhibitors and Substrates of Cytochrome P450 2C9 (AID 883). Also: potency is read from the fitted curve at half-maximal effect; nearly all actives have a fitted effect of over 60% in size. Put shortly:
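A luminogenic readout tracked human CYP2C9 (10nM) converting deoxyluciferin (100uM, at KM) in 25mM KPO4 during 60 min at 37C with regenerated NADPH. Values normalized to 57uM sulphaphenazole as complete inhibition.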

Test [12] in a line: qHTS Assay for Identification of Small Molecule Agonists for Thrombopoietin (TPO) Signaling Pathway (AID 917). Also: % is scaled to controls: 0 for no effect and ±100 for the full control effect. Put shortly:
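Quantitative HTS for pathway activators: compounds were pin-transferred onto IL-3-starved Ba/F3 cells expressing human TPO receptor, TPO was added at its EC50 (26 pM final), and after 24 hrs at 37 C reporter luciferase was measured.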

For test [13], the target named is Muscarinic acetylcholine receptor M1 (Rattus norvegicus) (UniProt P08482). The test is described as follows: qHTS Assay for Antagonists of Acetylcholine Muscarinic M1 Receptor: Measurement of IP-One Response (AID 944). Also: nearly all actives have a fitted effect of over 75% in size. Put shortly:
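Antagonist mode with rat M1 receptor transfected into CHO cells. Compound is added first for 10 min, carbachol at its EC80 follows for 30 min, and lysis reagents then allow TR-FRET detection of accumulated IP1.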

Test [14] has as its target Pyruvate kinase (Leishmania mexicana) (UniProt Q27686). The test is described as follows: qHTS Validation Assay for Inhibitors of Leishmania Mexicana Pyruvate Kinase (AID 945).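 Also: 0% = DMSO only neutral control wells.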 Put shortly:
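Pyruvate kinase activity of E451W LmPYK (0.2 nM) was followed as ATP output after 1 h at room temperature with 0.5 mM PEP and 0.1 mM ADP, detected by PKLight luminescence.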

In test [15] the target is Alpha-galactosidase A (Homo sapiens) (UniProt P06280). The test is described as follows: Counterscreen for Glucocerebrosidase Inhibitors: qHTS Assay for Human alpha-Galactosidase at pH 4.5 (AID 992). Also: 0% is about no effect. Put shortly:
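Citrate buffer pH 4.5, Tween-20 0.005%. Enzyme 2 nM, substrate 80 uM, 20 min RT. Stop pH 10. Fluorescence Ex 365/Em 440. AC50 by Hill fit.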
(A counterscreen serves to expose hits that act by an unwanted route or on another target.)

In test [16] the target is alpha-glucosidase (Oryza sativa, rice) (UniProt Q653V4). The test is described as follows: Counterscreen for Glucocerebrosidase Inhibitors: qHTS Assay for Rice alpha-Glucosidase at pH 5.0 (AID 997).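 Also: 0% = full activity with enzyme and -100% = basal without enzyme.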 Put shortly: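 Endpoint fluorogenic assay at pH 5.0: compounds (0.7 nM to 77 uM) titrated against 4 nM rice enzyme and 400 uM 4-MU-alpha-glucoside for 20 min at room temperature; NaOH/glycine stop, read ex 365/em 440 nm, Hill-fitted AC50.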

Test [17] can be described thus: qHTS Assay for Lipid Storage Modulators (AID 1519; calls by dose curve). The note with it: Drosophila S3 cells, BODIPY lipid droplet/cell ratio, laser cytometry, cells loaded with oleic acid. Put shortly: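 Cells seeded at 5,000 per well were treated with compounds over a concentration series and loaded with oleic acid (400 uM, as added). Lipid droplet fluorescence (488 nm excitation, 500-530 nm channel) was read by laser-scanning cytometry and normalized to 20 uM Triacsin C.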

Test [18] has as its target Ubiquitin carboxyl-terminal hydrolase 1 (Homo sapiens) (UniProt O94782). The test is described as follows: Inhibitors of USP1/UAF1: Pilot qHTS (AID 504865).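 Also: rhodamine fluorescence freed from ubiquitin-rhodamine substrate followed over time; top concentration of the series differs between compounds; % is scaled to controls: 0 for no effect and ±100 for the full control effect; nearly all actives have a fitted effect of over 35% in size.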 A digest of the protocol:
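Kinetic fluorescence assay: 1nM USP1/UAF1, 15 min compound preincubation, then 150nM Ub-Rho; 480/540 nm.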

Test [19] concerns the target DNA dC->dU-editing enzyme APOBEC-3G (Homo sapiens) (UniProt Q9HC16). The test is described as follows: qHTS for inhibitors of Vif-A3G interactions: Validation (AID 588379). Also: 0% is about no effect. A digest of the protocol:
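Yellow fluorescence (Ex 488, Em 500-530) of Vif-coexpressing HeLa A3G-eYFP cells, scanned by Acumen cytometer, reports blocked A3G degradation. Cells plated at 700/well overnight at 37 deg C before compound addition, then a further overnight compound incubation at 37 deg C.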

Glucocorticoid receptor (Homo sapiens), sequence (P04150 whole entry, looked up, the tested form may be a part): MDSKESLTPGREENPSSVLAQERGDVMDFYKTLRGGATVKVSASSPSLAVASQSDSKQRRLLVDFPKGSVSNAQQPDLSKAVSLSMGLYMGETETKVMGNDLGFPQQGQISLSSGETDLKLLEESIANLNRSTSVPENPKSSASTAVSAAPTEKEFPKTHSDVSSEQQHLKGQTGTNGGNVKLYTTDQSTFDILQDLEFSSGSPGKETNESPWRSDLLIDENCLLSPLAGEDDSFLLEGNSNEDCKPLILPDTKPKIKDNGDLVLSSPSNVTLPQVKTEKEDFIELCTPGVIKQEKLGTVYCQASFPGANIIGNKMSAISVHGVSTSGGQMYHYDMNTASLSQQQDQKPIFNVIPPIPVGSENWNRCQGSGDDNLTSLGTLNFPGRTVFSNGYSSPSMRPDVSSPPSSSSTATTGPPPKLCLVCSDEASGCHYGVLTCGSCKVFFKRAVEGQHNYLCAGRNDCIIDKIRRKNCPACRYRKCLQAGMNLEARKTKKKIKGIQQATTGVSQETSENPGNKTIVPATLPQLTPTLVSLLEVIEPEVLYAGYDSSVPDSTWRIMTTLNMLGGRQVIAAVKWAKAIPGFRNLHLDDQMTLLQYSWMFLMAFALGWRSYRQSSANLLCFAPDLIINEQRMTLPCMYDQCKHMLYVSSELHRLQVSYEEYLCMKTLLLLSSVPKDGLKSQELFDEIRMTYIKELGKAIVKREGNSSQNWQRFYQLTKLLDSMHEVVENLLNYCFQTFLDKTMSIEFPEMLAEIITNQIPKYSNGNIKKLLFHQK
3',5'-cyclic-AMP phosphodiesterase 4B (Homo sapiens), sequence (Q07343 whole entry, looked up): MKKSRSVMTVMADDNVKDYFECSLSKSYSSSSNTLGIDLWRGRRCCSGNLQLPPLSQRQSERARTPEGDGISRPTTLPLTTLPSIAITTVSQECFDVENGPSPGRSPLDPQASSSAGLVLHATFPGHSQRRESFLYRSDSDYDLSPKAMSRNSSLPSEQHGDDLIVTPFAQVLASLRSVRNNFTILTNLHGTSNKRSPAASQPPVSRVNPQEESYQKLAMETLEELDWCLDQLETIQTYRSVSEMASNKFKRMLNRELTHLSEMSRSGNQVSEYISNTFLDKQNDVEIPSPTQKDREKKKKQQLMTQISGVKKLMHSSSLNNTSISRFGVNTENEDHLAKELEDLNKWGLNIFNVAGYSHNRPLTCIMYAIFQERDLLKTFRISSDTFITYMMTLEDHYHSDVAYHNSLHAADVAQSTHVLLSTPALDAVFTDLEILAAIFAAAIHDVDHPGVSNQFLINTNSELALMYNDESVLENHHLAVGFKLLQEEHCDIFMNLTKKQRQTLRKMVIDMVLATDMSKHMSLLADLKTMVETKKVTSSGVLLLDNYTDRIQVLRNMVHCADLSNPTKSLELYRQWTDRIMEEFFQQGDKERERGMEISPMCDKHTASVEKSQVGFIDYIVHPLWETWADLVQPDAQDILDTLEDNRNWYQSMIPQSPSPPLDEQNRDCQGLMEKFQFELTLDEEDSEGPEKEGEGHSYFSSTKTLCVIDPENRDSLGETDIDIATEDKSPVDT
Alpha-galactosidase A (Homo sapiens), sequence (P06280 whole entry, looked up): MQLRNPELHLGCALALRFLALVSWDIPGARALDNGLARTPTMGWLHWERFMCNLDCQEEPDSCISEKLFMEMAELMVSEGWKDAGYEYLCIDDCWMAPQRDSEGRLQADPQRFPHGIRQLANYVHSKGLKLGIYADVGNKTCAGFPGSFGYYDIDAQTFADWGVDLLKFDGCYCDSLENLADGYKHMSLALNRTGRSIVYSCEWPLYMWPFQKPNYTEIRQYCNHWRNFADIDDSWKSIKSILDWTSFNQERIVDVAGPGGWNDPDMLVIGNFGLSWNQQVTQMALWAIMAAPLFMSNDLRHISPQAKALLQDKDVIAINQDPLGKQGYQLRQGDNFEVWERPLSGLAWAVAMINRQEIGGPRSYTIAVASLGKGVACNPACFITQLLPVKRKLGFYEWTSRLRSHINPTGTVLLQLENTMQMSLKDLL
Pyruvate kinase (Leishmania mexicana), sequence (Q27686 2-499 E452W): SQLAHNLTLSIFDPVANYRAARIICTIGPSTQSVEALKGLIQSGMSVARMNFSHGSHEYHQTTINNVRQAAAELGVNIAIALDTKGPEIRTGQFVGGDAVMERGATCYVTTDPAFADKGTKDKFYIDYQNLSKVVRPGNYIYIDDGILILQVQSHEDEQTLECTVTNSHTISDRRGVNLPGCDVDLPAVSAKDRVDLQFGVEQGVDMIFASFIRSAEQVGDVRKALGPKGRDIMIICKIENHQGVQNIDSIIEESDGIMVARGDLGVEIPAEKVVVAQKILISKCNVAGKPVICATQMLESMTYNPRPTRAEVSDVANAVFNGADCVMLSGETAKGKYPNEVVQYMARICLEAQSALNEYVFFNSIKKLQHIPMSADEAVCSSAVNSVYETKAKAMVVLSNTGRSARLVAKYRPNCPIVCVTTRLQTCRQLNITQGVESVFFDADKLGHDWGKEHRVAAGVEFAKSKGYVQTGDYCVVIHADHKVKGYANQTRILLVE
Guanine nucleotide-binding protein G(i) subunit alpha-1 (Homo sapiens), sequence (P63096 whole entry, looked up): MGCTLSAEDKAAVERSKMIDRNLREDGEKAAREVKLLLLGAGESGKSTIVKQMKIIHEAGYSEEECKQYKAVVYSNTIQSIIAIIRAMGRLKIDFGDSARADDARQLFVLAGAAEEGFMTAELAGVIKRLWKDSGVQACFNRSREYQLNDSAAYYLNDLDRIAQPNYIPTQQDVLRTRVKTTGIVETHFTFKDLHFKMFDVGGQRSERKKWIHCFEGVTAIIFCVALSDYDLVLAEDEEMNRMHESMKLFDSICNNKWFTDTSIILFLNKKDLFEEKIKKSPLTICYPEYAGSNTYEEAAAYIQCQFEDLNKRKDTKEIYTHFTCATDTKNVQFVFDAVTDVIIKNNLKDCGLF
DNA dC->dU-editing enzyme APOBEC-3G (Homo sapiens), sequence (Q9HC16 whole entry, looked up): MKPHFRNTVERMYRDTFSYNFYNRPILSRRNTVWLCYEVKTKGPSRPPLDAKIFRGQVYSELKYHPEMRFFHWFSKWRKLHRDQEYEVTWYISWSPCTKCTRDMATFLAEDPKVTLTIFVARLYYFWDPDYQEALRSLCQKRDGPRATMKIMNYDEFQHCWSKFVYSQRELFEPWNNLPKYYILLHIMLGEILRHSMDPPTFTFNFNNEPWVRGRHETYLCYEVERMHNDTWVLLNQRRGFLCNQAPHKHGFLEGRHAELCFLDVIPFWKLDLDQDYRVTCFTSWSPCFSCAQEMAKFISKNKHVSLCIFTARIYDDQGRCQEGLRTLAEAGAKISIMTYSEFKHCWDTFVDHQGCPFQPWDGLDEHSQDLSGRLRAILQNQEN
Muscarinic acetylcholine receptor M1 (Rattus norvegicus), sequence (P08482 whole entry, looked up): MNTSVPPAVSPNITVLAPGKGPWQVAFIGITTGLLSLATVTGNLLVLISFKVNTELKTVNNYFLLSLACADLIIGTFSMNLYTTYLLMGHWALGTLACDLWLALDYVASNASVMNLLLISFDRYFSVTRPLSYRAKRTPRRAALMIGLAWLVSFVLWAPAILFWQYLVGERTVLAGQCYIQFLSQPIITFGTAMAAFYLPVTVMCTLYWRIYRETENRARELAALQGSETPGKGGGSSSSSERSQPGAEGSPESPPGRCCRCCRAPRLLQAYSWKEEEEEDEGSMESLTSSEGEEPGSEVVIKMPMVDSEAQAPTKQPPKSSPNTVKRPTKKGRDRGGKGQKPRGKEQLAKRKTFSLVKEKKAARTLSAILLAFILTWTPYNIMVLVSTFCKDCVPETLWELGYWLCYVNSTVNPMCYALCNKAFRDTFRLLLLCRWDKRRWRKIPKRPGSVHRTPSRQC
Cytochrome P450 2C9 (Homo sapiens), sequence (P11712 whole entry, looked up): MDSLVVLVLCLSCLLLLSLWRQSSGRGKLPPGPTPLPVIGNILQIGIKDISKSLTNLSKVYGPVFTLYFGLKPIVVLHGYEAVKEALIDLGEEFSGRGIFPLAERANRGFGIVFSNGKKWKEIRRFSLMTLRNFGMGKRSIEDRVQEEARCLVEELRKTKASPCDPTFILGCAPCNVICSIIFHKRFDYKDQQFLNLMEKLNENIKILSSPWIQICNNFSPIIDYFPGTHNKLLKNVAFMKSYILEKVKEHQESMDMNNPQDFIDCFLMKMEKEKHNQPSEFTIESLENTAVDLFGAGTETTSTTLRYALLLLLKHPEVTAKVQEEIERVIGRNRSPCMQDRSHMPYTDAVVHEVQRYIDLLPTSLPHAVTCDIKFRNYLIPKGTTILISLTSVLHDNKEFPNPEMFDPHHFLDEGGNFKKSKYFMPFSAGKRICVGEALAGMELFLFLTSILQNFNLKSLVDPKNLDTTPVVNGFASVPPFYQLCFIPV
Ubiquitin carboxyl-terminal hydrolase 1 (Homo sapiens), sequence (O94782 whole entry, looked up): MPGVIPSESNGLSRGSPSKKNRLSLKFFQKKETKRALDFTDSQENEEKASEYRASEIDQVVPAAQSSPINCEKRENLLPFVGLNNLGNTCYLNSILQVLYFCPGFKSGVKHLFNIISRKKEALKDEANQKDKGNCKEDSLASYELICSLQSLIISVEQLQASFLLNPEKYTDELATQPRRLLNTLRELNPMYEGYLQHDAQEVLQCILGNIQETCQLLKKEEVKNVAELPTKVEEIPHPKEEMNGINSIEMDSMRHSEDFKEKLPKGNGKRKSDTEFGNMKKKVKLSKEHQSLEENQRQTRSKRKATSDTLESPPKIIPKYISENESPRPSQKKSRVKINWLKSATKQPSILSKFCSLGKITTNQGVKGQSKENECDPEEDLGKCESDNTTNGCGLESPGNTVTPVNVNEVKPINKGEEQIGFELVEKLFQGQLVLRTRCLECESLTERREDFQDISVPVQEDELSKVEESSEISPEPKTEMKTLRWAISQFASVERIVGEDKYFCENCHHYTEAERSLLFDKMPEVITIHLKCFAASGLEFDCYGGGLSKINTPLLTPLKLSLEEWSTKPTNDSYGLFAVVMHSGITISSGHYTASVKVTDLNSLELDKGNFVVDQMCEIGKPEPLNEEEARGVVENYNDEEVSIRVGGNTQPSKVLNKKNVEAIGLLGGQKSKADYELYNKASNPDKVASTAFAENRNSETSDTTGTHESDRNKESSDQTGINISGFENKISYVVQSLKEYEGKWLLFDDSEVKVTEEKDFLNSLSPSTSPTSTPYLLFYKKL

Turning to `COC(=O)C[C@H](NC(=O)[C@H](C)NC(=O)[C@@H](NC(=O)OCc1ccccc1)C(C)C)C(=O)CF` (Cbz-Val-Ala-Asp(OMe)-CH2F), the Potency entry in test [1] and in test [2] was “inactive” each time.

As to `C[C@H](N)CCCP(=O)(O)O`, the Potency entry in test [1] and in test [2] was “inactive” throughout.

`CC/C=C\C/C=C\C/C=C\CCCCCCCCCC(=O)O`: the results for the activity change, negative = inhibition in [1] and in test [2] were 1.1% [at 6.83 µM] (inactive) and 4.31% [at 3.88 µM] (inactive), respectively.

On to `COC(=O)C1=C(C)NC(C)=C(C(=O)NCCCN2CCC(c3ccccc3)(c3ccccc3)CC2)C1c1ccc([N+](=O)[O-])cc1` (stereo not given), for which the Potency result in test [1] and in [2] was “inactive” throughout.

In the case of `O=c1ncccn1[C@@H]1O[C@H](CO)C(O)[C@@H]1O` (stereo not given in full), the Potency entry in [1] and in test [2] was “inactive” in each case.

Regarding `CC(C)NC[C@@H](O)COc1ccc(CCOCC2CC2)cc1`, the activity change, negative = inhibition in test [3] (at 17.2 µM (top of the series)) was -7.61% (inactive); in test [3] (at 38 µM (top of the series)), 1.38% (inactive); in test [4] (at 17.2 µM (top of the series)), -13.9% (inactive); in test [4] (at 38 µM (top of the series)), 5.51% (inactive); in test [17] (at 25.7 µM (top of the series)), -3.72% (inactive); in test [17] (at 57.5 µM (top of the series)), 3.94% (inactive). In addition, the activity, negative = inhibition in [5] (at 17.2 µM (top of the series)) is 9.37% (inactive); in [5] (at 38 µM (top of the series)), 21.1% (inactive). The Potency in test [6] was > 46 µM (inactive) and > 20.6 µM (inactive); in [7], > 46 µM (inactive) and > 20.6 µM (inactive); in [11] it was 631 nM (active). Moreover, the Potency entry in test [8], in [9], in test [12], in test [13], in [14] and in test [18] was “inactive” throughout. Further, the Potency entry in test [19], in [1] and in test [2] was “inactive” throughout. The molecule was called inactive in test [10], in test [15] and in test [16]. Besides, the max response in test [17] (measured here: cell count channel max response) was 2.99% and 8.52%; in [17] (measured here: lipid channel max response), -0.358% and 14.4%.

As to `C[N+]1(Cc2ccccc2)CCC(C(=O)OCC2CCCC2)CC1` (stereo not given), the Potency entry in test [1] and in test [2] was “inactive” in each case.

Regarding `CCCCCCCCCCCCCCCCCCOC[C@H](COP(=O)([O-])OCC[N+](C)(C)C)OC(C)=O`, the values for the activity change, negative = inhibition in test [1] and in test [2] were 10.6% [at 6.83 µM] (inactive) and 33.9% [at 3.88 µM] (inactive), respectively.

Turning to `COc1ccccc1C1(O)CCN(CCCn2c3ccccc3c3ccccc32)CC1`, the Potency entry in [1] and in test [2] was “inactive” throughout.

In the case of `CCCCC/C=C\C\C=C/C=C/C=C/[C@@H](SC[C@H](N)C(=O)O)[C@@H](O)CCCC(=O)O`, the activity change, negative = inhibition is 5.9% [at 0.59 µM] (inactive) in [1] and -5.61% [at 0.478 µM] (inactive) in test [2].

Turning to `C[C@H](NC(=O)CNC(=O)[C@@H](NC(=O)[C@H](Cc1ccccc1)NC(=O)CNC(=O)CNC(=O)[C@@H](N)Cc1ccccc1)[C@@H](C)O)C(=O)N[C@@H](CCCN=C(N)N)C(=O)N[C@@H](CCCCN)C(=O)N[C@@H](CO)C(=O)N[C@@H](C)C(=O)N[C@@H](CCCN=C(N)N)C(=O)N[C@H](CN)CCCCN` (HELM PEPTIDE1{F.G.G.F.T.G.A.R.K.S.A.R.[NCCCC[C@@H](CN)N[*:1]]}$$$$V2.0), the figures for the activity change, negative = inhibition in test [1] and in test [2] were 1.78% [at 6.83 µM] (inactive) and -10.3% [at 3.88 µM] (inactive), respectively.
